Source: PubChem (Broad Institute)
LMP1 NFkB inh – inhibitors of Epstein-Barr LMP1-induced NF-kappaB reporter. LMP1-induced NF-kappaB luciferase reporter cells, luminescence. inhibition, % at 12.5 µM. hit rate 0.69% among 350,000; in the data active = inhibition above about 41%; inconclusive = no clear call, values can overlap the other calls
MITF act – activators of MITF-driven TRPM1 promoter activity in SK-MEL-5 cells; SK-MEL-5 TRPM1-promoter luciferase, 24 h; % of positive control, neutral wells = 0; activation, % at 12.5 µM; hit rate 0.75% among 300,000; AID 588334;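 active = mean activation of at least 80% with every replicate also reaching 80%; inconclusive = mean reaches 80% but some replicate falls short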
esBAF inh – blocks esBAF chromatin remodeling in mouse ES cells; Bmi1-luciferase knock-in reporter, 24 h; 100% = twice the neutral-well signal; reporter increase, % at 12.5 µM; hit rate 2% among 350,000; in the data active = activation above about 40%; inconclusive = no clear call, values can overlap the other calls;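 also: a rise in the Bmi1 reporter signal indicates esBAF inhibition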
TRPM1 prom inh – MITF TRPM1 promoter inhibition in SK-MEL-5 cells; SK-MEL-5 TRPM1 promoter luciferase, 24 h; inhibition, % at 12.5 µM; hit rate 0.83% among 330,000; AID 488899;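 active = mean inhibition across replicates of 60% or more, whatever share of single replicates reaches that level; inconclusive = some that reach 60%, reason not given; inactive = mean inhibition across replicates below 60%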
Wnt bcat act – activates Wnt/beta-catenin signaling in a reporter cell assay; activator, plate reader; activation, % at 9.35 µM; hit rate 1.2% among 300,000; AID 743398; in the data active = activation above about 30%, passing the limit was not always enough; inconclusive = no clear call, values can overlap the other calls
C2C12 statin – suppressors of simvastatin-induced myotoxicity in C2C12 myotubes | hit rate 0.78% among 330,000 | rescue of ATP level, % at 7.49 µM | ATP luminescence, 48 h; scaled: DMSO 0, geranylgeraniol control 100;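 active = mean ATP rescue above about 67%, or every replicate alone reaching that limit, limit read from the data, passing the limit was not always enough; inconclusive = no clear call, values can overlap the other calls; inactive = mean under the limit and some replicate under it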;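 also: myotubes were challenged with 10 µM simvastatin during compound exposure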
Hits are given with their value. Compounds with a hit are over-represented: about 4% of the library has one in this group of screens.

`c1ccc(-c2cn(-c3ccccc3)c3[n+]2CCS3)cc1` gave LMP1 NFkB inh inactive, MITF act inactive, esBAF inh inactive, TRPM1 prom inh inactive, Wnt bcat act inactive and C2C12 statin inactive.
CC(C)Cc1cc(C(=O)NCc2cccs2)no1 was read as LMP1 NFkB inh inconclusive, MITF act inactive, esBAF inh 65, TRPM1 prom inh inactive, Wnt bcat act inconclusive and C2C12 statin inactive.
Screening COc1ccc(OC)c(S(=O)(=O)N2C(C)CCCC2C)c1 (configuration not stated) returned LMP1 NFkB inh inactive, MITF act inactive, esBAF inh inactive, TRPM1 prom inh inactive and C2C12 statin inactive.
Screening Cn1c(SCc2nn[nH]n2)nc2c1c(=O)n(Cc1ccccc1Cl)c(=O)n2C returned LMP1 NFkB inh inactive, MITF act inactive, esBAF inh inactive, TRPM1 prom inh inactive and C2C12 statin inactive.
`Cc1c(C(=O)N(CCO)Cc2ccccc2)oc2c(F)cccc12` gave LMP1 NFkB inh inactive, esBAF inh 59.0, TRPM1 prom inh inactive, Wnt bcat act inactive and C2C12 statin inactive.
CSc1ccc(/C=C/C(=O)c2c(O)cc(C)oc2=O)cc1 was read as LMP1 NFkB inh inactive, MITF act inactive, esBAF inh 54, TRPM1 prom inh inactive, Wnt bcat act inactive and C2C12 statin inactive.
`O=C(Nc1sc2c(c1C(=O)O)CCCC2)c1ccc(F)cc1` gave LMP1 NFkB inh inactive, esBAF inh 68, Wnt bcat act inactive and C2C12 statin inactive.
C[C@H](CO)N1C[C@H](C)[C@@H](CN(C)Cc2ccccc2C(=O)O)Oc2ncc(C3=CCCC3)cc2C1=O was read as esBAF inh inactive and C2C12 statin inactive.
For O=C(O)C1CCN(C(=O)c2cccc3ccccc23)CC1 the results were LMP1 NFkB inh inactive, MITF act inactive, esBAF inh inactive, TRPM1 prom inh inactive, Wnt bcat act inactive and C2C12 statin inactive.
`O=C(CSCSCC(=O)Nc1ccc2c(c1)OCO2)Nc1ccc2c(c1)OCO2` gave LMP1 NFkB inh inactive, MITF act inactive, esBAF inh inactive, TRPM1 prom inh inactive and C2C12 statin inactive.
`Cc1ccc(OCC(=O)NNC(=S)NC(=O)C2CC2)c(C)c1` gave LMP1 NFkB inh inactive, MITF act inactive, esBAF inh inactive, TRPM1 prom inh inactive, Wnt bcat act inactive and C2C12 statin inactive.
Screening CCOC(=O)c1cnn(-c2ccccc2)c1NC(=O)CN1CCOCC1 returned LMP1 NFkB inh 63, esBAF inh inactive, TRPM1 prom inh inactive, Wnt bcat act inactive and C2C12 statin inactive.
`O=C1C(N2CCOCC2)=C(n2nnc3ccccc32)C(=O)c2ccccc21` gave LMP1 NFkB inh 65, MITF act inactive, esBAF inh inactive, TRPM1 prom inh 98, Wnt bcat act inactive and C2C12 statin inactive.
Screening Cc1nc(-c2noc(-c3ccccc3Cl)n2)c(C(F)(F)F)o1 returned LMP1 NFkB inh inactive, MITF act 83, esBAF inh 47, TRPM1 prom inh inactive, Wnt bcat act inactive and C2C12 statin inactive.
Cc1ccc2c(c1)Sc1ccccc1CC2=O was read as LMP1 NFkB inh inactive, MITF act inactive, esBAF inh 61, TRPM1 prom inh inactive, Wnt bcat act inactive and C2C12 statin 83.
For CN1C(=O)c2cc(NS(=O)(=O)c3ccc(Cl)cc3)ccc2OC[C@@H]2O[C@@H](CC(=O)N3CCc4ccccc4C3)CC[C@@H]21 the results were esBAF inh inactive and C2C12 statin inactive.
For Cc1nc(-c2cccc(S(=O)(=O)N3CC(C)CC(C)C3)c2)cs1 (configuration not stated) the results were LMP1 NFkB inh inactive, MITF act inactive and TRPM1 prom inh inactive.
COc1cc(C=NN=c2sc3ccccc3n2C)ccc1OCCO was read as Wnt bcat act 33.6.
COc1ccc(NC(=O)N(C)C[C@H]2Oc3ccc(NC(=O)c4ccncc4)cc3CC(=O)N([C@H](C)CO)C[C@@H]2C)cc1 was read as esBAF inh inactive and C2C12 statin inactive.
COc1cc(/C=C(\C#N)C(=O)Nc2cccc(C(=O)O)c2)ccc1OCc1ccc(C)cc1 was read as LMP1 NFkB inh inactive, MITF act 91, TRPM1 prom inh inactive and Wnt bcat act inactive.
For Cn1c(SCc2ccccc2F)nnc1-c1cnccn1 the results were LMP1 NFkB inh inactive, MITF act inactive, esBAF inh inactive, TRPM1 prom inh inactive and Wnt bcat act inactive.
For Clc1ccc2nc(-c3ccccc3)cn2c1 the results were LMP1 NFkB inh inactive, MITF act inactive, esBAF inh inactive, TRPM1 prom inh inactive, Wnt bcat act inconclusive and C2C12 statin inactive.
CC/C(C)=N/N1C(=O)c2ccccc2NC1(C)CC (configuration not stated) was read as LMP1 NFkB inh inactive, MITF act inactive, esBAF inh inactive, TRPM1 prom inh inactive, Wnt bcat act inactive and C2C12 statin inactive.
Screening CC(=O)O[C@H]1CC[C@@]2(C)C(=CC[C@H]3[C@@H]4CC[C@H](C(C)=O)[C@@]4(C)CC[C@@H]32)C1 returned LMP1 NFkB inh 54.0, MITF act inactive, esBAF inh inactive, TRPM1 prom inh inactive, Wnt bcat act inactive and C2C12 statin inactive.
Screening CCC(=O)N1C[C@@H](C)[C@H](OC)CN(C)C(=O)c2cc(NC(=O)Nc3ccc(Cl)cc3)ccc2OC[C@H]1C returned esBAF inh inactive and C2C12 statin inactive.
`Cc1ccc2c(c1)-c1nc3ccccc3cc1C2=NC1CCCCC1` gave LMP1 NFkB inh inactive, MITF act inactive, TRPM1 prom inh inactive and Wnt bcat act 47.
Fc1ccc(C2=Nn3c(nnc3-c3n[nH]c4c3CCC4)SC2)cc1 was read as LMP1 NFkB inh inactive, MITF act inactive, esBAF inh inactive, TRPM1 prom inh inactive, Wnt bcat act inactive and C2C12 statin 114.
Screening NNC(=O)c1cccc(COc2ccc3c(c2)CCC3)c1 returned LMP1 NFkB inh 63, MITF act inactive and TRPM1 prom inh inactive.
`S=C(Nc1ccccc1)Nc1ccc2cn[nH]c2c1` gave LMP1 NFkB inh inactive, MITF act inactive, esBAF inh inactive, TRPM1 prom inh inactive, Wnt bcat act 33 and C2C12 statin inactive.
Screening O=C(NCc1nc2ccccc2[nH]1)c1cccc(S(=O)(=O)N2CCCCC2)c1 returned LMP1 NFkB inh inactive, MITF act inactive, TRPM1 prom inh inactive and Wnt bcat act inactive.
`COc1ccc(Nc2nc(-c3ccccc3)nc3ccccc23)c(OC)c1` gave LMP1 NFkB inh inactive, MITF act inactive, esBAF inh inactive, TRPM1 prom inh inactive, Wnt bcat act inactive and C2C12 statin inactive.
For C[C@@H]1CN([C@@H](C)CO)C(=O)Cc2cc(NS(=O)(=O)c3ccccc3)ccc2O[C@@H]1CN(C)Cc1ccc(C(=O)Nc2ccccc2N)cc1 the results were esBAF inh inactive and C2C12 statin inactive.
Cc1ccc(-n2c(C(C)C)nc3oc4ccccc4c(=O)c3c2=O)cc1 was read as LMP1 NFkB inh inactive, MITF act inactive, TRPM1 prom inh inactive and Wnt bcat act 65.
CCOC(=O)N1CCN(C(=O)CCCOc2ccccc2)CC1 was read as LMP1 NFkB inh inactive, MITF act inactive, esBAF inh inconclusive, TRPM1 prom inh inactive and C2C12 statin inactive.
